# AMA1-RON2 inh = inhibitors of Plasmodium falciparum AMA1-RON2 interaction | AlphaScreen AMA1-biotinylated RON2 peptide binding | Potency, µM (highest dose often 58.2 µM), for the others: top-dose activity change, negative = inhibition, usual class: inhibitors | hit rate 0.2% among 360,000 | AID 720542;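 also: 0% = vehicle wells and -100% = peptide control; nearly all actives have a fitted effect of over 45% in size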
#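 AMA1 (3D7) with his tag at 25 nM final met compounds first, then biotinylated RON2 peptide at 25 nM; detection used donor plus acceptor beads, 10 µg/mL apiece, read by AlphaScreen after 30 min at room temperature.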
# AmpC inh detg = AmpC beta-lactamase inhibition with detergent present | P00811 | AmpC hydrolysis of nitrocefin, absorbance 480 nm, 0.01% Triton | Potency, µM (doses to about 114 µM), for inactives: at the highest dose activity change, negative = inhibition, usual class: inhibitors | hit rate 0.041% among 370,000;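 also: 0% = no-compound wells and -100% = no-enzyme wells; nearly all actives have a fitted effect of over 25% in size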
# Target sequence (P00811 whole entry, looked up): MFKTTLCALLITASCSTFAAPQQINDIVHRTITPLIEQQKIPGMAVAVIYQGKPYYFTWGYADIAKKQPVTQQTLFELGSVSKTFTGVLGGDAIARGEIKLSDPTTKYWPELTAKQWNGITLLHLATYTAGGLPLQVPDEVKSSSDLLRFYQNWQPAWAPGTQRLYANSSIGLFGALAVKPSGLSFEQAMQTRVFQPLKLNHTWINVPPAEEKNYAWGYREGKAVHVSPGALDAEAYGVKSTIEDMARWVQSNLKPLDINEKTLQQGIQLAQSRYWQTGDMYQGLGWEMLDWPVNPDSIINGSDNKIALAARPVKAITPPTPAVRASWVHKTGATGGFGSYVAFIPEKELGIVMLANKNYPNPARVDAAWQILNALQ
#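 20 mM phosphate pH 7.0 + 0.01% (detergent screen) or 0.0001% Triton X-100; 5.3 nM AmpC reagent; cpd preinc 15 min RT; nitrocefin (800 uM stock) to start; A480 q20 s × 4 min; Activity was normalised to no-enzyme and no-compound control wells.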
# AmpC no deterg = blocks E. coli AmpC beta-lactamase in detergent-free assay. Potency, µM (series often up to 57.1 µM), inactives show top-dose activity change, negative = inhibition, usual class: inhibitors. P00811. hit rate 0.52% among 330,000. AID 485341. AmpC nitrocefin hydrolysis, absorbance 480 nm, 0.0001% Triton;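 also: plate controls were no compound for no effect and no enzyme for full effect; nearly all actives have a fitted effect of over 20% in size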
#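 20 mM phosphate pH 7.0 + 0.01% (detergent screen) or 0.0001% Triton X-100; 5.3 nM AmpC reagent; cpd preinc 15 min RT; nitrocefin (800 uM stock) to start; A480 q20 s × 4 min; Activity was normalised to no-enzyme and no-compound control wells.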
# HCV inh = blocks hepatitis C virus | Huh7.5.1 HCVcc-Cre infection, luciferase reporter, 44 h | Potency, µM (series often up to 41.8 µM), for inactives: at the highest dose activity change, negative = inhibition, actives largely listed as inhibitors | hit rate 3.4% among 340,000 | AID 651820
#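 After 44 h co-culture of compound, cells and HCVcc-Cre (~0.5 moi), substrate is added for 15 min at room temperature and luciferase measured over 15 sec. Cells were seeded at 1,000/well and pre-cultured 4 h.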
# Pf growth 96h = P. falciparum growth inhibition at 96 hours. Potency, µM (series often up to 28.7 µM), inactives show at the highest dose activity change, negative = inhibition, usual class: inhibitors. P. falciparum luciferase reporter growth, 96 h. hit rate 6.9% among 320,000
#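 Infected RBCs, 2% Hct / 0.05% parasitemia final; luciferase-reporter P. falciparum; cpd 96 h, 37 C, 5% CO2; luciferase detection reagent; luminescence.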
# Pf growth 48h = P. falciparum growth inhibition at 48 hours (one generation) | P. falciparum luciferase growth in erythrocytes, 48 h | Potency, µM (series often up to 28.7 µM), without a hit: at the highest dose activity change, negative = inhibition, hits mostly inhibitors | hit rate 5.9% among 310,000
#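 First compound was added to culture medium, then infected red cells at 0.1% parasitemia and 2% hematocrit (final). After incubation at 37 C under 5% CO2, luciferase detection reagent was dispensed and light output recorded.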
# * hit, by the source's call; ? = inconclusive; . = no result shown; ! = repeats disagree; [ ] = another dose, or the depositor's remark. The list is not random: actives were taken first. Their share in the collection is about 11%. Calls follow the shape of the dose curve; as a rule, active = well fitted curve in the direction sought with a large enough effect; inconclusive = small, poorly fitted or top-dose-only effect, or another doubt; inactive = no such curve, though single readings can be large; an effect the other way counts as inactive or inconclusive. Unless noted, % is scaled to controls: 0 for no effect and ±100 for the full control effect; potency is read from the fitted curve at half-maximal effect.
SMILES,AMA1-RON2 inh,AmpC inh detg,AmpC no deterg,HCV inh,Pf growth 96h,Pf growth 48h
C/C(=N\NC(=O)c1nnn(-c2nonc2N)c1-c1ccc2c(c1)OCO2)c1cccs1,19%,3%,-36%,19%,12µM*,?
COCCCNC(=O)c1cc2c(-c3ccc(Cl)cc3)nn(C)c2s1,-1%,-17%,41%,?,43%,.
COc1ccc(Cn2ccc3nc(C)c(C(=O)NCc4ccc(SC)cc4)cc3c2=O)cc1,.,-2%,.,.,.,.
Cc1cccc(Oc2nc3c(c(=O)n(C)c(=O)n3C)n2C)c1C,.,22%,.,.,.,.
COc1ccccc1NC(=O)Nc1ccc2c(c1)CCC2,-1%,-2%,10µM*,-29%,-2%,52%
O=C(c1ccc2ccccc2n1)N1CCN(c2ccccc2O)CC1,-9%,10%,16%,29%,13µM*,?
COc1ccc(O)c(/C=N/NC(=O)c2ccc(CSc3nc(C)cc(C)n3)cc2)c1,-6%,0%,-21%,5.6µM*,?,?
CCN(CCNC(=O)CN(C)S(=O)(=O)c1cccc2nsnc12)c1ccccc1,-13%,-6%,35%,-19%,12µM*,.
Cc1ccc(C)n1-c1ccc(C(=O)Nc2ccccc2F)cc1,3%,8%,-30%,-9%,-65%,-31%
COC(=O)c1cc(C)nc2c1c(=O)nc(SCc1cccc(C)c1)n2C1CC1,.,9%,.,.,.,.
O=C(NCc1ccc(F)cc1)C(c1ccccc1)N(CC1CCCO1)C(=O)Cn1nnc2ccccc21 (stereo not drawn),1%,-1%,-14%,-3%,?,8.3µM*
COC(=O)c1ccc(C2CC(=O)Nc3c2c(C)nn3-c2nc(C)cc(C)n2)cc1 (stereo not drawn),.,-2%,.,.,.,.
Cc1ccccc1Nc1nc(N)nc(COC(=O)c2cccc(S(=O)(=O)NCc3ccccc3)c2)n1,7%[11.6 µM],?,-7%,-21%,13µM*,?
COc1ccc(CN(C(=O)Nc2cc(C)ccc2C)C2CCN(C(C)=O)CC2)cc1,.,-3%,.,.,.,.
Cc1onc(-c2ccccc2)c1C(=O)OCCOc1ccc([N+](=O)[O-])cc1[N+](=O)[O-],-11%,?,?,?,4.1µM*,.
CCn1c(CNC(=O)COc2ccc(C(C)C)cc2)nnc1SCC(=O)NC1CCCCC1C (stereo not drawn),5%,-5%,24%,-8%,10µM*,12µM*
COc1cccc(N2CC(NC(=O)COc3ccccc3F)CC2=O)c1 (stereo not drawn),.,3%,.,.,.,.
CCc1ccc(C(=O)CSc2nc3ccccc3c(=O)[nH]2)cc1,-7%,2%,-44%,1%,10µM*,.
CCc1ccccc1NC(=O)CCCn1c(=O)c2cccn2c2ccccc21,.,20%,.,.,.,.
CC(C)CC1c2[nH]c3ccccc3c2CCN1C(=O)CCC(=O)N(C)C (stereo not drawn),2%,-3%,23%,3%,6.6µM*,1%
CN(C)CCNC(=O)C1CCN(c2ncnc3c2nc2n3CCCCC2)CC1,.,1%,.,.,.,.
COc1ccc(C(=O)NCC(O)COc2ccc(C(C)(C)C)cc2)cc1[N+](=O)[O-] (stereo not drawn),.,-5%,-1%,?,6.6µM*,-4%
CCOC(=O)c1ccc(S(=O)(=O)N2CCC(C(=O)N3CCN(c4ccccc4OC)CC3)CC2)cc1,4%[11.6 µM],.,.,10µM*,.,.
CC(=O)OCC(=O)[C@H]1CC[C@H]2[C@@H]3CCC4=CC(=O)CC[C@]4(C)[C@H]3CC[C@]12C,18%,-6%,4%,?,?,?
CCCCCOc1ccc(/C=C/c2c([N+](=O)[O-])c(=O)n(C)c(=O)n2C)cc1,0%,-2%,-14%,-16%,?,12µM*
SMILES,AMA1-RON2 inh,AmpC inh detg,AmpC no deterg,HCV inh,Pf growth 96h,Pf growth 48h
Cc1cccc(OCc2nnc(SCC(=O)Nc3ccc(C)cc3C)o2)c1,.,-3%,.,.,.,.
Nc1c(Cl)cnn(-c2ccccc2)c1=O,12%,.,.,15%,.,.
CCOC(=O)c1cnc2c(OC)cccc2c1N1CCN(c2ccccn2)CC1,-15%,?,122%,?,44%,13%
Cc1ccc(C(=O)N2CCN(c3ccc(NC(=O)c4ccc(Br)o4)cc3)CC2)cc1,-24%,0%,34%,10µM*,.,10µM*
CCC1=NN2C(=N)/C(=C\c3cccn3-c3ccc(C)c(C)c3)C(=O)N=C2S1,-12%,?,-51%,?,26%,?
CC(C)OC(=O)CSc1nnc2n1C(C)(C)Cc1ccccc1-2,-16%,-3%,-12%,-4%,?,-6%
CC(C)(C)c1ccc(Oc2nc3ccccn3c(=O)c2/C=C(\C#N)c2nc3ccccc3[nH]2)cc1,.,16%,.,.,.,.
Cc1ccc2cc(-c3noc(C4CCCCC4)n3)c(=O)[nH]c2c1,25%,1%,-17%,8%,9%,39%
O=S(=O)(NCCn1ccc2ccccc21)c1ccccc1,-2%,-14%,25µM*,-5%,-2%,3%
Cc1cccc2c(C(=O)O)cc(-c3cccnc3)nc12,15%,-11%,106%,-6%,-21%,-6%
CCC1SC(=Nc2cccc(C)c2)NC1=O (stereo not drawn),1%,0%,-19%,7%,10µM*,19%
COc1ccccc1NC(=O)c1ccc(-c2ccc(Br)cc2)o1,-7%,?,-28%,8.9µM*,3%,.
CSc1ccc(CNCCCSc2ncccn2)cc1,-3%,5%,6%,-6%,?,-14%
C=CCc1ccc(OCCCCNC2CCCC2)c(OC)c1,-16%,5%,1%,10µM*,22%,-19%
CC(C)N(C(=O)c1cc2c(Cl)nc3ccccc3c2s1)C1CCCCC1,.,-9%,.,.,.,.
Cc1ccc(CN2CCN(/N=C\C=C\c3ccccc3)CC2)cc1,13µM*,0%,29%,6%,8%,-1%
CCN(CC)S(=O)(=O)c1ccc(NN)nc1,48%,-10%,-36%,3%,?,-8%
Cc1ccc(S(=O)(=O)c2c(N)n(CCCN(C)C)c3nc4ccccc4nc23)cc1,12%,3%,64%,?,?,?
CC(=O)c1ccc(OCC(O)CN2CCN(S(=O)(=O)c3c(C)c(C)cc(C)c3C)CC2)cc1 (stereo not drawn),-2%,-6%,146%,13µM*,-23%,?
